# In the supplement of paper PMC3334620:
# In all, about 33,000 sequences were measured (“E-score (-0.5 to 0.5)”: median about -0.021, highest 2% from about 0.32 on). Shown is part of a subset that was picked to be rich in the highest values.
# Biological target: T1, Zap1 (UniProt P47043)
# T1 sequence: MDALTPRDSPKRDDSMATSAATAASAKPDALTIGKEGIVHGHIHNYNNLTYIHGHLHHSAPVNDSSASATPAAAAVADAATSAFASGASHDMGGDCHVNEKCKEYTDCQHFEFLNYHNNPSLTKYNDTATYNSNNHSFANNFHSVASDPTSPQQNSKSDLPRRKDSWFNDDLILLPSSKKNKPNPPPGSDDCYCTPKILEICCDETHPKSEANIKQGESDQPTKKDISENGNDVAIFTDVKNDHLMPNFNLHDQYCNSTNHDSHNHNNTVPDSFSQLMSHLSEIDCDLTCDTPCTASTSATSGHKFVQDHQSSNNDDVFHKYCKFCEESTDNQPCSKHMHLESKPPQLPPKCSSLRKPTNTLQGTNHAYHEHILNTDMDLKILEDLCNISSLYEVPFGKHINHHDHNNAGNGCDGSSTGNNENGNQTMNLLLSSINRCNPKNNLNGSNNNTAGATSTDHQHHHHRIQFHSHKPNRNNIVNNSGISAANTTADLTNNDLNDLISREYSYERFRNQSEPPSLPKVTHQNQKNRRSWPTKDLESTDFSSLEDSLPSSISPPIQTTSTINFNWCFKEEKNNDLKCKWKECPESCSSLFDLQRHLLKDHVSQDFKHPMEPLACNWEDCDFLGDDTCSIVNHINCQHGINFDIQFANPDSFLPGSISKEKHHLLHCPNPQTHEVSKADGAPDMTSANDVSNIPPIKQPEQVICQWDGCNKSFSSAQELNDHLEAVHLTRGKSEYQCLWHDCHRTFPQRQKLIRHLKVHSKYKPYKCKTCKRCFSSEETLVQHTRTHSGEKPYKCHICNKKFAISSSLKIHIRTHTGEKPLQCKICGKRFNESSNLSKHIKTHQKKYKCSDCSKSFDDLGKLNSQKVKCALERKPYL
# Test: PBM E-score (8-mer binding enrichment) (E-score (-0.5 to 0.5)); higher = stronger / more preferred TF binding
# Details: protein concentration: 200 nM; construct: GST-full length
# Procedure: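 Universal 'all 10-mer' protein binding microarrays (Agilent AMADID 015681) probed with GST-tagged S. cerevisiae TFs (full-length or DBD) made by in vitro transcription/translation (PURExpress), about 100-200 nM. Bound TF was detected with fluorescent anti-GST. Each ungapped 8-mer (which stands for itself and its reverse complement) is scored by the PBM enrichment score (E-score), a modified Wilcoxon-Mann-Whitney statistic from -0.5 to +0.5, computed with the Universal PBM Analysis Suite. Scale: above 0.35 generally sequence-specific binding.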
row,Sequence,PBM E-score
1,GGACCTCC,-0.134
2,GCTTCAAC,0.00654
3,AAGGTTTA,0.226
4,GACCTCTA,0.318
5,AACGGTTG,0.123
6,GTCTTCTA,-0.0319
7,AGGTGACC,0.393
8,TACCCTCA,0.312
9,GTCCTTTA,0.132
10,ACTGCACT,-0.149
11,GCCACCTA,-0.103
12,AGTCTAGA,-0.295
13,AATAAGAA,0.208
14,CGGGTTTC,0.289
15,ACCAGTTA,0.206
16,AGGTGCAA,0.0924
17,CTTAACCA,0.376
18,AGGGTGGA,0.163
19,GATGGTGA,-0.0368
20,GCCACTAC,-0.0479
21,TGTTAAAA,0.0204
22,ACGTTATC,-0.101
23,CTGCCAGA,-0.0969
24,CGACCTAC,-0.114
25,AGTTATAG,0.148

row,Sequence,PBM E-score
1,CGACGCTC,0.0879
2,CTAGCTCC,-0.246
3,CCTCTCGC,-0.108
4,GTCCCAAA,0.0529
5,ACACCCCA,0.0819
6,GTAACCTA,0.458
7,ACCCACAG,0.2
8,ATCCTGAG,-0.0542
9,ATTGCCTG,-0.0833
10,CTTAATCC,-0.131
11,AATAACAT,0.0801
12,TAGGGTGA,0.299
13,ACGTTACA,-0.0394
14,AGCCACAA,0.153
15,AGCGACGC,-0.162
16,GTAGGGTA,0.429
17,AGCTGGCG,-0.283
18,CACCCCTG,-0.0914
19,CAACCGAA,0.199
20,CGGTAACA,0.253
21,GTAAATCA,0.207
22,AGGGTTTA,0.315
23,GGTTGTAC,0.336
24,AATCACAC,0.0533
25,ATGGTCAC,0.312

row,Sequence,PBM E-score
1,AAAACCAA,0.209
2,ATTACCTC,0.32
3,CATCGACC,-0.0318
4,CTGATAAA,0.121
5,ACCCTGCC,0.186
6,AGGTATAT,0.115
7,GGTTATAA,0.471
8,GCCGGTTA,0.33
9,AACCGCGT,0.227
10,AAATACCC,0.328
11,CGGTCATC,0.131
12,ACCTTATA,0.339
13,CAGCTCAA,-0.0501
14,ATCCAACG,-0.139
15,GTCTTAGA,0.0182
16,CGCCAATC,-0.11
17,CGTAACAA,0.201
18,ACCCTAAT,0.407
19,CAAGGGTA,0.398
20,ACCTCAAG,0.251
21,AAGCCTGT,-0.128
22,TCCTACCA,-0.13
23,CAGGGTCA,0.417
24,GGCGATCA,-0.283
25,ACCTACAA,0.178

row,Sequence,PBM E-score
1,AGCATTTG,-0.00877
2,GGTTGTAA,0.278
3,TGGTAACA,0.0812
4,GTTTGGAA,0.116
5,CTGTGGAA,-0.0936
6,ATGACCCA,0.397
7,CAGGTTAC,0.424
8,CATGGTGA,0.0149
9,GACCCCTC,0.138
10,ACCCTTTG,0.345
11,AGATAACG,0.0406
12,CCATGACG,0.0693
13,GGGTTTAA,0.242
14,ATTAACTC,0.0519
15,CCGTAACC,0.471
16,AGCTGTAG,-0.0501
17,CATAGCTA,-0.113
18,ATCAGTTC,-0.0391
19,ATATCCTG,0.103
20,CGCTCACG,-0.0384
21,CAACCTTC,0.313
22,GAGGTAAC,0.365
23,GCTAACCC,0.32
24,TTACACAA,0.21
25,AAGGTTAA,0.415

row,Sequence,PBM E-score
1,CATAGTGC,-0.16
2,AAGAGATG,-0.16
3,AATAACGA,-0.036
4,GAATAACA,0.181
5,ACCCCTCA,0.267
6,CAGGTACC,0.415
7,AGCCTGTG,-0.29
8,CGGTTGCA,-0.0132
9,ACTCATGA,-0.0211
10,CAACCCGG,0.213
11,GGGTTACC,0.463
12,ACTATAGG,0.0613
13,ACAAGGGC,-0.137
14,GCGGTACA,0.13
15,ATTATACG,0.0915
16,AGTAGCGG,-0.125
17,GGCGGTTA,0.324
18,CAAAACTC,0.0001
19,ATCGATTC,-0.119
20,AATAGGGA,-0.0102
21,ACGAGTTA,0.0684
22,CATCCAGC,-0.108
23,GGGTTGGA,0.16
24,GGGGTGAC,0.337
25,CGTTAAGA,-0.0174

row,Sequence,PBM E-score
1,AGTATCCG,-0.013
2,GGGTAAAC,0.194
3,ACTCTGCA,0.0815
4,AATCAGTA,-0.0224
5,TTATATAA,0.331
6,ATAAGGTA,0.231
7,ACGATATC,0.0333
8,ACCCAAGA,0.152
9,CTGTAACA,0.00661
10,TACCCGCA,0.364
11,GATCAGAA,-0.106
12,CATACAGC,-0.249
13,CCAGTTAG,0.00998
14,AGCCACCC,-0.108
15,CGGACTTC,-0.17
16,ACCCTCTA,0.355
17,GACCTAGC,-0.0032
18,AATGGTTA,0.413
19,TATACTAA,0.0714
20,ACCGGTTG,0.119
21,GGGTAGTA,0.219
22,AGAAGCTA,-0.265
23,ACCTTAAT,0.302
24,CAGCCCAA,-0.0128
25,AACGAATA,-0.00355

row,Sequence,PBM E-score
1,GTACCCGA,0.184
2,AGGGTTCC,0.354
3,CATGGTTA,0.415
4,AACCATAA,0.41
5,CCAATAGA,-0.224
6,AGCAACCC,0.239
7,ACCAAGGG,0.178
8,GCTGTGGA,-0.0748
9,CGCCGCGC,-0.0986
10,ACAACCTA,0.232
11,CATGCCAC,-0.227
12,GGATAGAA,0.0515
13,AATAACCT,0.454
14,TGTGAACA,-0.0338
15,AAAATAAC,0.21
16,TGGGTTAA,0.359
17,AGACTTAG,-0.306
18,CCCTTGAA,0.102
19,GGTACCAC,0.362
20,GGCCTCGA,0.00761
21,ACCACCCC,-0.00264
22,AGACTGAC,-0.202
23,AGAACCGG,-0.0565
24,AACCAAAA,0.364
